Shown are actives, neighbours in structure and some others; about 2.3% of the full set was active somewhere.
C diff growth = C. difficile growth inhibition; Clostridium difficile clinical isolate growth, OD600, 24 h; hits give low values; growth activity, negative = inhibition, % at 16 µg/mL (by protocol); 86,000 tested, 0.25% active;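 active means mean growth activity at or below -80% and every replicate also at or below -80%; inconclusive means mean at or below -80% but some replicate above -80%; inactive means mean growth activity above -80%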
Pf Dd2 inh = inhibitors of Plasmodium falciparum Dd2 growth; P. falciparum Dd2 growth, SYBR Green, 72 h; hits give low values; activity change, % at 10 µM; 94,000 tested, 2.3% active; AID 1159554; in the data active means activity change below about -80%; inconclusive means no clear call, values can overlap the other calls
Numbers stand for hits; 0 = inactive; ? = inconclusive; - = no result given.

SMILES | C diff growth | Pf Dd2 inh
O=C(Nc1ccc(Cl)c(Cl)c1)N[C@@H]1CC[C@@H](CCn2cc(C3CCCCC3)nn2)O[C@H]1CO | 0 | 0
COc1ccc(S(=O)(=O)N(C)C[C@@H]2Oc3ccc(NS(C)(=O)=O)cc3CC(=O)N([C@H](C)CO)C[C@@H]2C)cc1 | 0 | 0
C[C@H]1CN([C@@H](C)CO)C(=O)c2cc(NC(=O)Nc3ccc(C(F)(F)F)cc3)ccc2O[C@@H]1CN(C)C(=O)Nc1cccc2ccccc12 | 0 | -95.2
COc1cccc(-c2ccc3c(c2)O[C@@H](CN(C)C(=O)C2CCC2)[C@H](C)CN([C@H](C)CO)S3(=O)=O)c1 | 0 | 0
N#Cc1cccc(-c2ccc(C3[C@@H]4CN(C(=O)Nc5ccccc5)C[C@H]3N4)cc2)c1 (stereo partly specified) | 0 | 0
C[C@@H]1CN([C@@H](C)CO)C(=O)c2cc(NC(=O)c3ccccc3)ccc2O[C@@H](C)CCCCO[C@H]1CN(C)Cc1ccccc1 | 0 | -85
COc1ccc(NC(=O)N2CCCCN3[C@@H](CO)[C@@H](c4ccc(C#Cc5ccccc5)cc4)[C@@H]3C2)cc1 | -97 | 0
Cc1ccc(S(=O)(=O)N(C)C[C@@H]2OCCCC[C@@H](C)Oc3ccc(NC(=O)CCCCCC(=O)Nc4ccccc4N)cc3C(=O)N([C@H](C)CO)C[C@@H]2C)cc1 | 0 | -
CN(C)CC(=O)N[C@@H]1CC[C@@H](CCNC(=O)Nc2ccc(C(F)(F)F)cc2)O[C@H]1CO | -89.1 | 0
O=C(CC1CC1)N1CC2(C1)[C@H](c1ccccc1)[C@@H](CO)N2C(=O)c1cccnc1 | 0 | 0
OC[C@@H]1Nc2ccc(C#Cc3ccc(F)cc3)cc2[C@H]2NCC[C@@H]12 | 0 | -89
C/C=C/c1ccc([C@H]2[C@@H](CO)N(CC3CCCC3)[C@@H]2CNC(=O)NC(C)C)cc1 | 0 | -94.0
CO[C@@H]1CN(C)C(=O)c2ccc(NC(=O)Nc3ccc(C(F)(F)F)cc3)cc2OC[C@H](C)NC[C@@H]1C | - | 0
Cc1ccccc1-c1ccc([C@H]2[C@@H](CO)N3CCCCN(S(=O)(=O)Cc4ccccc4)C[C@H]23)cc1 | 0 | 0
C[C@H](NC(=O)C[C@@H]1CC[C@@H](NC(=O)CN2CCOCC2)[C@H](CO)O1)c1ccccc1 | - | 0
CO[C@@H]1CN(C)C(=O)c2ccc(NC(=O)c3ccc(F)cc3)cc2OC[C@H](C)N(C(=O)c2ccc(F)cc2)C[C@H]1C | - | 0
C[C@@H]1CN([C@H](C)CO)C(=O)c2cc(NC(=O)c3ccncc3)ccc2O[C@@H]1CN(C)Cc1ccc(C(=O)Nc2ccccc2N)cc1 | - | 0
C/C=C/c1ccc([C@@H]2[C@@H](CO)N[C@@H]2CN(C(=O)C2CCCC2)C(C)C)cc1 | 0 | 0
Cc1ccc(S(=O)(=O)N(C)C[C@H]2OCCCC[C@@H](C)Oc3ccc(NC(=O)Nc4c(C)noc4C)cc3C(=O)N([C@@H](C)CO)C[C@H]2C)cc1 | 0 | 0
C[C@H]1CCCCO[C@H](CN(C)Cc2ccc3c(c2)OCO3)[C@@H](C)CN([C@@H](C)CO)C(=O)c2cc(NC(=O)Nc3ccccc3)ccc2O1 | 0 | 0
CO[C@@H]1CN(C)C(=O)c2ccc(NC(=O)c3nc4ccccc4s3)cc2OC[C@@H](C)N(Cc2cccnc2)C[C@H]1C | 0 | -90
C[C@@H]1CCCCO[C@@H](CN(C)S(=O)(=O)c2ccc(Cl)cc2)[C@@H](C)CN([C@H](C)CO)C(=O)c2cc(NC(=O)CCCCCC(=O)Nc3ccccc3N)ccc2O1 | - | 0
CC(C)CC#Cc1ccc2c(c1)O[C@H](CN(C)C)[C@H](C)CN([C@H](C)CO)S2(=O)=O | 0 | 0
CCC(=O)N[C@H]1CC[C@@H](CCn2cc(C3CC3)nn2)O[C@@H]1CO | 0 | 0
C[C@@H]1CCCCO[C@@H](CN(C)CC2CC2)[C@H](C)CN([C@@H](C)CO)C(=O)c2cc(NC(=O)c3ccccc3)ccc2O1 | 0 | 0
SMILES | C diff growth | Pf Dd2 inh
C[C@@H]1CCCCO[C@@H](CN(C)C(=O)c2ccccc2)[C@H](C)CN([C@@H](C)CO)C(=O)c2cc(NC(=O)Nc3ccc(C(F)(F)F)cc3)ccc2O1 | 0 | 0
CO[C@@H]1CN(C)C(=O)c2cc(NC(=O)Nc3ccc(C(F)(F)F)cc3)ccc2OC[C@H](C)NC[C@H]1C | - | -89
COc1ccc(NC(=O)N(C)C[C@H]2Oc3ccc(NS(=O)(=O)c4c(C)noc4C)cc3C(=O)N([C@H](C)CO)C[C@H]2C)cc1 | - | 0
C[C@H]1CCCCO[C@@H](CN(C)Cc2ccc3c(c2)OCO3)[C@@H](C)CN([C@@H](C)CO)C(=O)c2cc(NC(=O)Cc3ccccc3)ccc2O1 | 0 | -83
CO[C@@H]1CN(C)C(=O)c2ccc(NC(=O)Nc3cccc(F)c3)cc2OC[C@H](C)NC[C@@H]1C | - | 0
CCCNC(=O)N(C)C[C@@H]1Oc2ncc(C#Cc3ccccc3F)cc2C(=O)N([C@H](C)CO)C[C@H]1C | 0 | 0
C[C@H](CO)N1C[C@H](C)[C@H](CN(C)CC2CC2)Oc2ccc(NC(=O)Nc3cccc4ccccc34)cc2CC1=O | 0 | -89
C[C@@H]1CCCCO[C@H](CN(C)Cc2ccc3c(c2)OCO3)[C@H](C)CN([C@@H](C)CO)C(=O)c2cc(NC(=O)CCC(F)(F)F)ccc2O1 | 0 | 0
COc1ccccc1NC(=O)N(C)C[C@@H]1OCc2ccccc2-c2c(n(C)c3ccccc23)C(=O)N([C@H](C)CO)C[C@H]1C | - | 0
C[C@@H]1CN([C@@H](C)CO)C(=O)c2c(c3ccccc3n2C)-c2ccccc2CO[C@@H]1CN(C)C(=O)Nc1cccc(Cl)c1Cl | 0 | -92
CCCC#Cc1ccc([C@H]2[C@H]3CN(S(=O)(=O)Cc4ccccc4)CCCCN3[C@H]2CO)cc1 | 0 | 0
C[C@H](CO)N1C[C@H](C)[C@H](CN(C)C(=O)Nc2ccc3c(c2)OCO3)OCCCC[C@H](C)Oc2ccc(NC(=O)Nc3cccc4ccccc34)cc2C1=O | 0 | 0
C[C@H](CO)N1C[C@H](C)[C@H](CN(C)CC2CCCCC2)OCCCC[C@H](C)Oc2ccc(NC(=O)CCCN(C)C)cc2C1=O | 0 | -
C[C@@H]1CN([C@H](C)CO)C(=O)Cc2cc(NC(=O)Nc3ccc(C(F)(F)F)cc3)ccc2O[C@H]1CN(C)C(=O)Nc1ccc2c(c1)OCO2 | 0 | 0
O=C(c1ccc(F)cc1)N1CC[C@@H]2[C@H](CO)Nc3ccc(C#Cc4ccc(F)cc4)cc3[C@@H]21 | 0 | 0
COc1ccc(NC(=O)Nc2ccc3c(c2)C(=O)N([C@@H](C)CO)C[C@H](C)[C@@H](CN(C)S(=O)(=O)c2c(C)noc2C)OCCCC[C@H](C)O3)cc1 | 0 | -83
COc1ccc(NC(=O)N2CCC3(CC2)CN(C(=O)C2CCC2)[C@H](CO)c2c3c3ccc(OC)cc3n2C)cc1 | 0 | -90
CCS(=O)(=O)N1CC2(C1)[C@@H](c1ccccc1)[C@H](CO)N2Cc1ccc(F)cc1 | 0 | -83
CCCc1cn(CC[C@@H]2CC[C@H](NS(=O)(=O)c3ccc(-c4ccccc4)cc3)[C@H](CO)O2)nn1 | 0 | -92
Cc1ccccc1S(=O)(=O)N1CCCCN2[C@H](CO)[C@H](c3ccc(-c4ccccc4)cc3)[C@H]2C1 | 0 | -82

Assay outcomes from PubChem.
